Assay results as given in PubChem BioAssay (NCI).
This is part of a sample that, as a whole, favours compounds with a hit. Of some 83,000 tested, about 20% had one in any assay.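 Compound tested at a single concentration for 48 hours in 96-well plates; a percent growth value below 10 was scored as active.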 Values without a mark were called inactive. The source made the active and inactive calls.

tested on: MDA-MB-468 breast; assay: NCI-60 one-dose screen, 48 h (100 = growth as untreated, 0 = no growth, -100 = all killed); details: 10 µM unless noted

**Q.** Which growth does the source give for `C=C1C(=O)O[C@H]2[C@H]1CC/C(Cn1cc(-c3ccsc3)nn1)=C\CC[C@@]1(C)O[C@@H]21` here?
**A.** -56.8% (active)

**Q.** How did the growth turn out when `N#CCNc1ccccc1N` was run?
**A.** 108%

**Q.** With `CC1=C(C(=O)/C=C/c2ccc(N(C)C)cc2)C(c2ccccc2)NC(=S)N1` (centres undefined) as the compound, how does the growth read?
**A.** 102%

**Q.** With `Fc1cc2[nH]ncc2c2c3c(c(-c4cn[nH]c4)nc12)CCCC3` as the compound, how does the growth read?
**A.** -22.4% (active)

**Q.** How did the growth turn out when `CCn1cc(Cc2cc(C(=O)Nc3cc4cc(OC)c(OC)cc4c(C)n3)ccc2Cl)cn1` was run?
**A.** 35.5%

**Q.** Which growth does the source give for `CCOC(=O)/C(=C/c1ccc([N+](=O)[O-])cc1)C(=O)c1ccccc1` here?
**A.** 21.3%

**Q.** How did the growth turn out when `CCC(=O)N1C/C(=C/c2ccc(Cl)cc2)C(=O)/C(=C/c2ccc(Cl)cc2)C1` was run?
**A.** -84.5% (active)

**Q.** With `COc1cc(NCc2ccccc2O)c2ncccc2c1` as the compound, how does the growth read?
**A.** 90.4%

**Q.** For `COc1cc(Cn2cc3c(c2)-c2onc(CN4CCCC4)c2CC3)cc(OC)c1OC`, which growth is on record?
**A.** 82.7%

**Q.** For `CCOC(=O)CCN(CC(C)C)C(=S)Nc1ccccc1`, which growth is on record?
**A.** 104%

**Q.** With `C=CCC(CCC(CC=C)C(=O)OCC)C(=O)OCC` (centres undefined) as the compound, how does the growth read?
**A.** 108%

**Q.** With `CCOC(=O)c1c(C)nc2ccccc2c1/C=C/c1ccc(F)cc1` as the compound, how does the growth read?
**A.** -2.47% (active)

**Q.** With `COc1cc(CNC(=O)CSc2nc3ccccc3c(=O)n2Cc2cc(OC)c(OC)c(OC)c2)cc(OC)c1OC` as the compound, how does the growth read?
**A.** 91.7%

**Q.** Which growth does the source give for `CCC(=O)C1C(=O)c2ccccc2C1=O` here?
**A.** 115%

**Q.** With `c1ccc2c(-c3nc4ccccc4[nH]3)cccc2c1` as the compound, how does the growth read?
**A.** -15.3% (active)

**Q.** With `N#C/C(=C/N1C(=O)/C(=C/c2ccc([N+](=O)[O-])cc2)SC1=S)c1nc2ccccc2s1` as the compound, how does the growth read?
**A.** 84%

**Q.** `Cc1cc(C)cc(Nc2nccc(-c3c(-c4ccc(F)cc4)ncn3C3CCNCC3)n2)c1` was tested. Which growth did it give?
**A.** -29.9% (active)

**Q.** How did the growth turn out when `Nc1nc(N)c2c(n1)NC(c1ccc(C(F)(F)F)cc1)CC(c1ccc(Nc3nc(NCCO)nc(Nc4ccc(Cl)cc4)n3)cc1)=N2` (centres undefined) was run?
**A.** -84.7% (active)

**Q.** With `O=C(Nc1ccc(I)cc1)c1cc([N+](=O)[O-])ccc1O` as the compound, how does the growth read?
**A.** 9.76% (active)

**Q.** `CCCCC/C=C\C/C=C/CCCCCCCCNC(=O)Nc1ccc([N+](=O)[O-])cc1` was tested. Which growth did it give?
**A.** 84.5%

**Q.** How did the growth turn out when `COC1=CC(=O)c2nc(Cl)ccc2C1=O` was run?
**A.** -51% (active)

**Q.** Which growth does the source give for `CC(C)(C)c1ccc(C(=O)Nc2sc3c(c2C(N)=O)CCC(=O)C3)cc1` here?
**A.** -54.7% (active)

**Q.** Which growth does the source give for `Cc1ccc(-c2nc3nc(-c4ccccc4)nc(N4CCNCC4)c3o2)cc1` here?
**A.** -87.2% (active)

**Q.** For `Nc1nc(-c2cc3c(cc2Cl)NC(=O)/C3=C/c2ccc(Cl)cc2)cs1`, which growth is on record?
**A.** -14% (active)
